Screening data (PubChem)
Pf Dd2 growth = qHTS Primary assay for Inhibitors of Plasmodium falciparum Dd2 growth in vitro. P. falciparum Dd2 growth, SYBR Green, 72 h. Potency, µM (doses to about 28.9 µM), actives largely listed as inhibitors. hit rate 4.3% among 120,000; active means well fitted inhibition curve with a large enough effect; further: nearly all actives have a fitted effect of over 65% in size
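Infected erythrocytes (Dd2, 0.3% parasitemia, 2.5% hematocrit final) are added to compound in RPMI-1640/Albumax II medium, grown 72 h at 37C in low oxygen, then lysed with saponin/Triton-X containing SYBR Green and read by fluorescence.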
Each line names hits and unclear results; the compound was inactive in the other large screens; ! = not confirmed by another sample. This excerpt belongs to a sample that is enriched for hits.

COc1ccccc1C(=O)N1CCc2c(c(-c3nncn3C(C)C)nn2C)C1	none
Cc1ccsc1C(=O)N1CCC2(CC1)NC(=O)N(c1ccccc1)N2	none
O=C(c1ccc2[nH]ccc2c1)N1CC(CO)C2(CCNCC2)C1 (stereo not drawn)	none
Cc1ccc(Cn2c(C3CCN(C(=O)c4ccc(C#N)cc4)CC3)n[nH]c2=O)cc1	none
O=C(CCc1ccnc(N2CCCC2)c1)NCc1ccc(F)c(Cl)c1	Pf Dd2 growth 3.16µM
Cc1noc(-c2cn(C3CCN(C(=O)COc4ccccc4)CC3)nn2)n1	none
CCOC(=O)c1[nH]c(C)c(CCC(=O)N2CCN(c3ccc(Cl)cc3)CC2)c1C	Pf Dd2 growth 3.55µM
O=C(Nc1ccc(Cl)cc1Cl)c1cccn2cncc12	Pf Dd2 growth 13µM
CNc1ccc(-c2noc([C@@H]3CCCN3Cc3cccnc3)n2)cn1	none
O=C1CC(c2ccccc2)N(C(=O)C2CC2)CCCN(C(=O)Nc2ccccc2)CCN1 (stereo not drawn)	none
COc1ccc(-c2nc3c(c(SCC(=O)N(C)c4ccccc4)n2)Cc2cc(C)ccc2O3)cc1	none
Cn1nc(C2CCN(C(=O)CC3CCCC3)CC2)c2c1CCOC2	none
COc1ccc(CC(=O)N2[C@@H]3CC[C@H]2CC(NC(=O)c2cnc(C)cn2)C3)cc1Cl (stereo partly drawn)	none
COCC(=O)N1CC(C(=O)NC2CCCCC2)C2(CCOCC2)C1 (stereo not drawn)	none
Cc1cccc(Cn2c(=O)n(Cc3ccccc3)c(=O)c3oc4ccccc4c32)c1	none
COCCC1(NC(=O)C2CCOCC2)CCN(C(=O)c2cccnc2C)CC1	none
CNC(=O)[C@@H]1C[C@H](Oc2ccccc2)CN1C(=O)c1cnccn1	none
Cc1ccc(C(=O)NCC2(C)CCOCC2)cn1	none
CN(C)C[C@H]1O[C@H](Cc2cc(-c3cccc(O)c3)on2)CC[C@@H]1O	none
CCOc1ccc(NC(=O)N2CCc3cc(OC)c(OC)cc3C2CNC(=O)NC(C)C)cc1 (stereo not drawn)	none
Cc1ccccc1C(=O)N1CCCC(Nc2ccc(F)cc2)C1 (stereo not drawn)	none
N[C@@H](Cc1cnc[nH]1)C(=O)NCc1cccnc1Oc1ccc(F)cc1F	none
COc1cccc(C(=O)Nc2nc3ccc(S(=O)(=O)N4CCCC4)cc3s2)c1	none
CN1CCN(c2ccc(-c3noc([C@@H]4CCCN4Cc4ccccc4)n3)cn2)CC1	Pf Dd2 growth 7.94µM
CCCc1cc(=O)oc2c3c(ccc12)OCN(Cc1ccc(OC)cc1)C3	Pf Dd2 growth 10µM
CCc1nnc2ccc(NCC3CCCO3)nn12 (stereo not drawn)	none
CCc1ccc(C(=O)N2CCC3(CC2)OCC(C(=O)NCCOC)N3C(=O)c2cccc(C)c2)cc1 (stereo not drawn)	none
COc1ccccc1CCNC(=O)Cc1c(C)c2c(cc(C)c3c(C)c(C)oc32)oc1=O	none
C=CCn1cc2c3c(cccc31)[C@H](CC(C)C)N[C@H](C(=O)NCc1ccccc1OC)C2	none
C#CCNC(=O)C[C@@H]1CCN(C(=O)CCCCC)C[C@@H]1CC	none
COc1ccc(NC(=O)c2cnc3c(c2)N([S+](=O)([O-])c2cccnc2)CCC3)cc1OC	none
CCOC(=O)c1c(NC(=O)c2ccc(Br)cc2)sc2c1CCCC2	none
COc1ccc(CCC(=O)NCC(=O)N2CCCCCNC(=O)CC2c2ccccc2)cc1 (stereo not drawn)	none
CCC(CC)C(=O)N1CC2CC(C1)[C@H]1CCCC(=O)N1C2 (stereo partly drawn)	none
O=C(NC[C@H]1OC[C@@H](NCc2ccccc2O)[C@@H]1O)Nc1ccccc1	none
CC[C@@]1(O)CCN(C(=O)CCc2nc(-c3ccco3)no2)C[C@H]1O	none
CNC(=O)[C@@H]1C[C@H](Oc2cccnc2)CN1C(=O)Cn1nc(C)cc1C	none
CC(C)CC(=O)NCCC1CCN(C(=O)Nc2ccc(F)cc2F)CC1	none
Cc1cc(C)c(Cn2c(C(O)c3ccccc3)nc3ccccc32)c(C)c1 (stereo not drawn)	Pf Dd2 growth 3.2µM
COCC(=O)N1CCCC(c2noc(COc3ccccc3)n2)C1 (stereo not drawn)	none
COc1ccccc1-c1ccc(CN2CCCC(c3nc4ccc(F)cc4c(=O)[nH]3)C2)cc1 (stereo not drawn)	Pf Dd2 growth 8.9µM!
CCCNC(=O)CN1CN(c2ccccc2)C2(CCN(C(=O)Nc3ccc(CC)cc3)CC2)C1=O	none
CC(C)OCCCNC(=O)CCCn1c(SCC(=O)c2ccc(F)cc2)nc2c(sc3ccccc32)c1=O	none
c1coc(-c2ccnc3nc(C4CCC4)nn23)c1	none
O=C(c1ccccc1)c1ccc2nc(N3CCN(c4ccc(F)cc4)CC3)c3nncn3c2c1	Pf Dd2 growth 11µM
C=CCc1ccccc1OCCN(C)Cc1nc(C)ccc1O	Pf Dd2 growth 8.91µM
COCc1ccc(C(=O)N2CCn3nc(CCC(=O)NC4CC4)cc3C2)o1	none
O=C(NC1CCCCCC1)c1ccc2c(c1)sc1nc(-c3ccc(F)cc3)cn12	none
COCCN(CCOC)S(=O)(=O)c1ccc(C(=O)Nc2sc3c(c2C(N)=O)CCCC3)cc1	none
CC(=O)N1CC[C@H](c2nc3ncccc3[nH]2)C1	none
Cc1ccc(NS(=O)(=O)c2ccccc2)c(=O)n1CC(=O)NC1CCCC1	none
O=C(NC[C@H]1OC[C@@H](NCc2cccs2)[C@@H]1O)c1cccs1	none
Cc1noc([C@@H]2CN(Cc3ccco3)C[C@H]2CO)n1	none
O=C([C@H]1C[C@H](Oc2cccnc2)CN1C(=O)Nc1cccc(F)c1)N1CCOCC1	none
CC(C)C[C@@H]1N[C@H](C(=O)NCc2ccc(C(F)(F)F)cc2)Cc2c[nH]c3cccc1c23	none
COc1cc(OC)cc(-c2cc3nc(C)c(CCC(=O)NCc4ccccc4)c(C)n3n2)c1	none
CCOc1ccccc1CNC(=O)c1nnn2cc(C)[nH]c(=O)c12	Pf Dd2 growth 8.9µM
COc1ccc(-c2noc(-c3ccc(NC(C)c4ccccc4)c([N+](=O)[O-])c3)n2)cc1OC (stereo not drawn)	none
O=C(O)c1ccc(C2CCCN(C(=O)CN3CCc4ccccc4C3)C2)cc1 (stereo not drawn)	none
CCS(=O)(=O)c1ncc(N(Cc2ccco2)Cc2ccccc2F)c(C(=O)Nc2cccc(Cl)c2)n1	Pf Dd2 growth 4µM
COc1ccc(C(=O)N2CCN(C(=O)COc3ccc(C)cc3)CC2)cc1OC	none
O=C(c1ccn(C(F)F)n1)N1CCc2nc(-c3ccc(Cl)cc3)[nH]c2C1	Pf Dd2 growth 12.6µM
Cc1ccc(-n2ncc(C(=O)NCc3ccc4c(c3)OCO4)c2C2CCN(C(=O)OC(C)(C)C)CC2)cc1C	none
O=C(Cc1c[nH]c(=O)[nH]c1=O)NC(c1cnc2ccccc2c1)C1CC(O)C1 (stereo not drawn)	none
COCCOCC(=O)N1CC(c2nnc(-c3ccncc3)o2)C2(CCOCC2)C1 (stereo not drawn)	none
COCCCN1C(=O)c2[nH]nc(-c3ccccc3O)c2C1c1ccc(OCc2ccccc2)cc1 (stereo not drawn)	Pf Dd2 growth 8.9µM
O=c1c2sc3ccccc3c2n(Cc2cccc(C(F)(F)F)c2)c(=O)n1Cc1ccc(F)cc1	Pf Dd2 growth 11µM
N#Cc1ccc(CN2CCC(N3CCOCC3=O)CC2)cc1	none
Cc1cccc(Cn2cc(S(=O)(=O)c3cccc(C)c3)c(=O)c3cc(F)c(N4CCOCC4)cc32)c1	none
Cc1ccc(NC(=O)c2ccc(CN3C(=O)NC4(CCOCC4)C3=O)cc2)cc1	none
Cc1cccc(CN2CCCC(COc3ccccc3C(=O)N3CCOCC3)C2)c1 (stereo not drawn)	none
Cc1cc(C)n(CCCC(=O)N2C[C@H](CO)C[C@H](CN(C)C)C2)n1	none
COc1ccc(N2CCN(C(=O)Nc3nc(C)ns3)CC2(C)C)cc1	none
COc1ccccc1NC(=O)Nc1ccc(-c2nnc3n2CCCC3)cc1	Pf Dd2 growth 4µM
